Measurements as given in the supplement of paper PMC12340641.
Counter-ions that a name gives are not always drawn.

Experiments:
[1] = molecular target: IKZF1 (dCK*-IKZF1 fusion in HEK293FT) (UniProt Q13422); assay: inhibition of IKZF1 HTRF signal (DMSO = 0%, pomalidomide 10 uM = 100%); higher = lower IKZF1 protein level; conditions: compound concentration: 5 uM, overnight (~20 h)
How it was run: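 After overnight treatment at 37 °C with 5 μM compound in single wells, HEK293FT cells (2000/well, 384-well) stably expressing an IKZF1 fusion were lysed for 30 min at room temperature. A commercial HTRF total-IKZF1 antibody kit was incubated with the lysate overnight, and the time-resolved FRET ratio at 665/620 nm was corrected for background. Data are given as percent inhibition of IKZF1 signal relative, on each plate, to vehicle and a reference degrader, set at 0% and 100% respectively.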

HEK293FT dCK*-only = assay: relative growth in counter assay (no AraC = 100%, AraC + DMSO = 0%); higher = more growth rescue independent of IKZF1; conditions: compound concentration: 5 uM; AraC concentration: 0.3 uM; overnight pretreatment + 4 days AraC
How it was run: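 Counter assay in HEK293FT cells expressing dCK* alone (300/well, 384-well). Cells received 5 μM compound 2 h after seeding, then after overnight at 37 °C a nucleoside suicide substrate at 0.3 μM plus medium for 4 days. On day 5, Hoechst 33342-stained nuclei were counted by imaging. Relative growth was normalised per plate to wells without suicide substrate (100%) and substrate plus vehicle (0%).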

HEK293FT dCK*-IKZF1 = assay: relative growth recovery (pomalidomide 10 uM = 100%, DMSO = 0%); higher = more growth rescue (IKZF1 fusion degradation); conditions: compound concentration: 5 uM; AraC concentration: 0.3 uM; overnight pretreatment + 4 days AraC
How it was run: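 Means of duplicates from different days are given for growth recovery, normalised per plate against a reference degrader and vehicle. The reference degrader set the 100% level and vehicle the 0% level. HEK293FT cells stably expressing a deoxycytidine kinase–IKZF1 fusion (300/well, 384-well) received 5 μM compound 2 h after seeding and, after overnight at 37 °C, 0.3 μM of a nucleoside suicide substrate plus medium for 4 days. Nuclei stained with Hoechst 33342 were then counted by whole-well imaging on day 5.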

IKZF1 (dCK*-IKZF1 fusion in HEK293FT), sequence (Q13422 whole entry, looked up, the tested form may be a part): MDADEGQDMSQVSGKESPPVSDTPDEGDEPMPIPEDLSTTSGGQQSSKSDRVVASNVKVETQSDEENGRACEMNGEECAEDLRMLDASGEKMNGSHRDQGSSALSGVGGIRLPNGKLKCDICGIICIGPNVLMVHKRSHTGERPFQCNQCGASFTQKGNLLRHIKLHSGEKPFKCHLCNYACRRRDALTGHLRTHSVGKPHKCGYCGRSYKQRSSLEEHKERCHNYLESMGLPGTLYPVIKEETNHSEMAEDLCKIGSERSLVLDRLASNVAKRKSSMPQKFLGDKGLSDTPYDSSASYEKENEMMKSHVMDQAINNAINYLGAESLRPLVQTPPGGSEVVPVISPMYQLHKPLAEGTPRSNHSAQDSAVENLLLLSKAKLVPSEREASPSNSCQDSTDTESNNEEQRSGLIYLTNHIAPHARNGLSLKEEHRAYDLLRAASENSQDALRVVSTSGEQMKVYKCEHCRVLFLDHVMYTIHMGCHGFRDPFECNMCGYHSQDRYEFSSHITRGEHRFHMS

| SMILES | inhibition of IKZF1 HTRF signal [1] [%] | relative growth in counter assay (HEK293FT dCK*-only) [%] | relative growth recovery (HEK293FT dCK*-IKZF1) [%] |
| --- | --- | --- | --- |
| CO[C@H]1/C=C/O[C@@]2(C)Oc3c(C)c(O)c4c(O)c(c5c(c4c3C2=O)=NC2(CCN(CC(C)C)CC2)N=5)NC(=O)C(C)=CC=CC(C)[C@H](O)[C@@H](C)[C@@H](O)[C@@H](C)[C@H](OC(C)=O)[C@@H]1C (stereo not given in full) [Rifabutin] | 0.83 | 3.92 | -0.05 |
| C[C@@H]1CC(=O)NN=C1c1ccc(NN=C(C#N)C#N)cc1 | -27.1 | 11.2 | -2.62 |
| CN1CCC[C@@H]1CCO[C@](C)(c1ccccc1)c1ccc(Cl)cc1 [Clemastine Fumarate] | 6.24 | 4.09 | 2.26 |
| C=C1C(=O)O[C@@H]2[C@H]3O[C@]3(C)CC/C=C(\C)CC[C@@H]12 [parthenolide-(alternate-stereo)] | -27.7 | -34.4 | -12.4 |
| Clc1ccc(CSC(Cn2ccnc2)c2ccc(Cl)cc2Cl)cc1 (stereo not given) | -35.5 | -4.03 | -1.39 |
| CC(=C\c1ccc(Cl)cc1)/C(C)=N/O | -25.6 | -1.62 | -3.61 |
| Cc1noc(C)c1-c1ccc(-c2cc(C(N)=O)c(NC(N)=O)s2)c(O[C@H]2CCNC2)c1 | -26 | 4.03 | 3.93 |
| Nc1c2ccccc2nc2ccccc12 | 58.6 | -34.8 | -14 |
| O=C(Nc1ccc(S(=O)(=O)C(F)(F)F)cc1)C1=CCN(c2ncccc2C(F)(F)F)CC1 | -40.9 | 62.2 | 53.1 |
| CC/C(=C(\c1ccc(O)cc1)c1ccc(OCCN(C)C(=O)COCCOCCOCCOc2cccc(C(=O)c3csc([C@@H]4CCCN4C(=O)[C@@H](NC(=O)[C@H](C)NC)C4CCCCC4)n3)c2)cc1)c1ccccc1 | 13.9 | -31.8 | -11.5 |
